The list is not random: actives were taken first. Their share in the collection is about 2.9%.
KDM5B inh = Primary screen for KDM5B Histone Demethylases FDH-coupled qHTS; KDM5B demethylase, FDH-coupled NADH fluorescence (FDH is formaldehyde dehydrogenase); 220,000 compounds, 2.6% hits; AID 1347165, 2019; Potency, µM (highest dose often 57.7 µM), usual class: inhibitors; further: nearly all actives have a fitted effect of over 70% in size
Target sequence (Q9UGL1 whole entry, looked up): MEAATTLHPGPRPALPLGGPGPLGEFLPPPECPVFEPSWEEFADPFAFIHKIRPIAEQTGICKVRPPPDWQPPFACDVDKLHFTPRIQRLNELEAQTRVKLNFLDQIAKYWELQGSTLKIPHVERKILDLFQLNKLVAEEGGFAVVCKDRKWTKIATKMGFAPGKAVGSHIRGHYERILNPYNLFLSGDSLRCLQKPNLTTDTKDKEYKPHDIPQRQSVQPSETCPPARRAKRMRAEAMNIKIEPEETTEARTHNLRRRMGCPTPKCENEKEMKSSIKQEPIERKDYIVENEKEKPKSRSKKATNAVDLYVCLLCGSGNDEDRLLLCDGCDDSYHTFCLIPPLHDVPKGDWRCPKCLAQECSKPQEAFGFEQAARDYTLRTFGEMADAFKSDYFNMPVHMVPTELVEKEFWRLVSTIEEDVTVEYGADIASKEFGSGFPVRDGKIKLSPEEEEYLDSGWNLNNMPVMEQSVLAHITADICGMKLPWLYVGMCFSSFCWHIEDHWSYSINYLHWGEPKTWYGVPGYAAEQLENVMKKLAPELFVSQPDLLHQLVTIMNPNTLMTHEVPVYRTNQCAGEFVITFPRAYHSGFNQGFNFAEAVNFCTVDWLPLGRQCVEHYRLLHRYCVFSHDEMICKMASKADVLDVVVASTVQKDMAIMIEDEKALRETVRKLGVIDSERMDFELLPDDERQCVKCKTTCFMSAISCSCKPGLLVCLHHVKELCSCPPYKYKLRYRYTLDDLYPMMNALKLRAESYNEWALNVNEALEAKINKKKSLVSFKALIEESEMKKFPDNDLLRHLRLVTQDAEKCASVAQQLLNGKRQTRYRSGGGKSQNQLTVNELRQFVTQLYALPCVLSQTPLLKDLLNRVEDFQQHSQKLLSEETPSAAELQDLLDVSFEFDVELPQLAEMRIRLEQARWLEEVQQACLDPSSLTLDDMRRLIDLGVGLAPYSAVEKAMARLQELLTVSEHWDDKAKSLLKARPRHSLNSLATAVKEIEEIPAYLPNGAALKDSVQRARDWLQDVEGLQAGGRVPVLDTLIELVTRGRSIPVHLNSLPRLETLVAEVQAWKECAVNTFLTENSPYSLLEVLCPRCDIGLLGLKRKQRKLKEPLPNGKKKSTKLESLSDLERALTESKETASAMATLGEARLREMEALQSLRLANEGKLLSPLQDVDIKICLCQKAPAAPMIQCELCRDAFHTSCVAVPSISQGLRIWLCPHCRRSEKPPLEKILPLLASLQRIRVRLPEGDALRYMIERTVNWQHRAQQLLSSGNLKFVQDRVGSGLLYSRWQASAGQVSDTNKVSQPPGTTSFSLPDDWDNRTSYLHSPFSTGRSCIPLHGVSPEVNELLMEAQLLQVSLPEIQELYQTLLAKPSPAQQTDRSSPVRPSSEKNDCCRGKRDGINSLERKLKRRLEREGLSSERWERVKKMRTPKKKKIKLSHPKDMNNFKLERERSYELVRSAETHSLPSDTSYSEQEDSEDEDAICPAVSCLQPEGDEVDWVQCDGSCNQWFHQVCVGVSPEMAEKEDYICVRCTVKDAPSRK
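Inhibition is measured as reduced NADH fluorescence generation from FDH coupling to formaldehyde release. Truncated KDM5BΔAP at 200 nM final acts on H3K4me3 peptide (12.5 µM in substrate mix) in pH 7.5 HEPES buffer with Tween-20, 30 min, room temperature.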
SNCA expr inhib = Primary qHTS assay for inhibitors of alpha-synuclein gene (SNCA) expression. AID 1671194, 2021. 140,000 compounds, 0.17% hits. HEK-293 SNCA-luciferase knock-in, luminescence, 24 h. Potency, µM (top dose mostly 57.2 µM), usual class: inhibitors; further: nearly all actives have a fitted effect of over 45% in size
IP6K1 inh = Primary qHTS assay for small molecule inhibitors of Inositol hexaphosphate kinase 1 (IP6K1). Inositol hexakisphosphate kinase 1 (Homo sapiens), Q92551. IP6K1 kinase, ADP-Glo luminescence, 2 h; hits give low values. activity change, % (series mostly up to about 58 µM). 140,000 compounds, 0.81% hits; in the data active means activity change below about -25%
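ADP-Glo luminescence measures ADP made by human IP6K1 during a 2 h RT reaction with ATP/IP6 (mix at 1.3 mM/130 uM); top library doses 57.5 and 19.1 uM final.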
SNCA viab count = GF-AFC viability counterscreen for inhibitors of alpha-synuclein gene (SNCA) expression; HEK-293-SNCA-luc viability, GF-AFC fluorescence, 24 h; Potency, µM (series often up to 57.1 µM), hits mostly cytotoxic; 150,000 compounds, 0.12% hits; AID 1671193, 2021; further: nearly all actives have a fitted effect of over 30% in size
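HEK-293-SNCA-luc cells (1500/well) plated 24 h, then exposed 24 h to a dilution series; GF-AFC added 30 min at 37C, fluorescence 405/540 nm; normalised to medium-only and DMSO wells, Hill fit.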
Large screens that a line does not name were inactive. Unless noted, the call rests on the fitted dose curve; in most records, active means well fitted curve in the direction sought with a large enough effect; inconclusive means small, poorly fitted or top-dose-only effect, or another doubt; inactive means no such curve, though single readings can be large; an effect the other way counts as inactive or inconclusive.

CN1CCN(C(=O)CN2CCN(C(C(=O)O)c3cn(CCC(=O)O)c4cc(F)ccc34)CC2)CC1 (stereo not drawn)	none (no result: SNCA expr inhib, IP6K1 inh, SNCA viab count)
COC(=O)CNC(=O)c1nc(-c2cccc(C(F)(F)F)c2)c2ccccn12	KDM5B inh 14µM
COCCn1cnc2c1c(=O)n(CC(=O)Nc1ccccc1C)c(=O)n2CC(C)C	none (no result: SNCA expr inhib, IP6K1 inh, SNCA viab count)
O=C(Nc1ccccc1)c1cc2n(n1)CC(c1ccc3c(c1)OCO3)OC2 (stereo not drawn)	KDM5B inh inconclusive
Cc1nn2c(c1-c1ccccc1[S+](C)(=O)[O-])N(CCC(C)C)CCC2	KDM5B inh 22µM, SNCA expr inhib 3.2µM, SNCA viab count inconclusive
O=C(Nc1cccn2nc(C3CCC3)nc12)c1ccc(F)cc1Cl	none
CNC(=O)c1cc(C2CC2)nc2onc(C3CCN(C(=O)Cc4ccc(F)cc4)CC3)c12	none (no result: KDM5B inh, SNCA expr inhib, SNCA viab count)
CNC(=O)c1cc(-c2cnn(C)c2C)cc2c1OCCN2Cc1cccnc1	KDM5B inh 35µM, SNCA viab count inconclusive
CC(=O)N1CCc2c(sc3c2c(=O)n(-c2cccc(Cl)c2C)c(=O)n3Cc2ccccc2C)C1	SNCA viab count inconclusive
Cc1cn2c(=O)c(S(=O)(=O)NCCc3ccc(Cl)cc3)c(C)nc2s1	KDM5B inh inconclusive
COc1ccc(-c2cc(C(=O)NCC3CC3)c3cnn(C)c3n2)cc1	none (no result: KDM5B inh)
Cc1nn2c(c1-c1ccccc1OCc1ccccc1)N(Cc1ccccc1O)CCC2	KDM5B inh inconclusive, SNCA expr inhib inconclusive
Cc1[nH]c2ccccc2c1C(=O)N1CCN(S(=O)(=O)c2ccc(F)cc2F)CC1	none (no result: SNCA expr inhib, IP6K1 inh, SNCA viab count)
CNC(=O)c1cc(C2CC2)nc2onc(C3CCCN3C(=O)NC(C)c3ccccc3)c12 (stereo not drawn)	none (no result: KDM5B inh, SNCA expr inhib, SNCA viab count)
Cc1ccc(-c2nc(CNC(=O)C(C)CN)[nH]c2-c2ccccn2)cc1 (stereo not drawn)	none
CCNc1ncnc2c1CN(C1CCNCC1)C(=O)CN2C	KDM5B inh 56µM
Cc1nn(CC(=O)NCCN2CCOC2=O)c(=O)n1CCc1ccccc1	none
CCOc1ccc(C2Cn3nnc(-c4nc(-c5ccccc5Br)no4)c3CO2)cc1 (stereo not drawn)	KDM5B inh 22µM
CCNC(=O)N1CC(n2cc(C(=O)NCCCOC)nn2)C1	none (no result: KDM5B inh)
COc1cccc(N2CCN(C(=O)c3ccc(N4CC5CC(C4)[C@H]4CCCC(=O)N4C5)nc3)CC2)c1 (stereo partly drawn)	KDM5B inh inconclusive
CCc1ccc(-c2nc(CS(=O)CC(=O)NCC(OC)OC)c(C)o2)cc1 (stereo not drawn)	none (no result: SNCA expr inhib, IP6K1 inh, SNCA viab count)
Cc1noc(C)c1-c1cccc(CCOc2cnc3c(ccn3CC(=O)O)c2)c1	KDM5B inh 40µM
Cc1cc(Cl)ccc1OCC(=O)NC1CCN(C2CC2)CC1	none (no result: SNCA expr inhib, IP6K1 inh, SNCA viab count)
Cn1ncc2c(C(=O)NCC3CC3)cc(-c3cccnc3)nc21	KDM5B inh 100µM
Cn1nc(C(=O)NC2CCc3nn(CC4CC4)c(=O)n3CC2)c2ccccc21 (stereo not drawn)	KDM5B inh 28µM
CC(C)CNc1ccc2c(n1)C(C)(C(=O)NC1CCOCC1)CN(Cc1ccccc1)C2 (stereo not drawn)	none
CN(C)C/C=C/C(=O)Nc1ccc(C(=O)Nc2cccc(Nc3ncc(Cl)c(-c4c[nH]c5ccccc45)n3)c2)cc1	SNCA expr inhib 0.171µM, SNCA viab count inconclusive (no result: KDM5B inh)
O=C(c1nnn2c1COC(c1ccccc1)C2)N1CCN(C(=O)c2cccc3[nH]ccc23)CC1 (stereo not drawn)	KDM5B inh 28µM
CC(C)c1noc(-c2cccn3c(CNC(=O)C(C)c4ccccc4)nnc23)n1 (stereo not drawn)	KDM5B inh 14µM
CCOc1cccc(C(=O)Nc2ccc(-c3nc4ncccc4o3)cc2C)c1	none
O=C(c1nc2sccn2c1-c1ccccc1)N1CCOCC1	none (no result: KDM5B inh)
COc1ccc(-c2ccc3nnc(CNC(=O)c4sccc4C)n3n2)cc1	KDM5B inh 32µM
COc1ccc(-c2ccc3c(c2)C(=O)N2CC[C@H](NC(=O)C4CCCC4)[C@H]2C(=O)N3)c(OC)c1	KDM5B inh 32µM
Cc1ccc(-c2nnc3ccc(NC4CCCCC4)nn23)nc1	KDM5B inh inconclusive
O=C(CCC1CCCN(S(=O)(=O)c2ccccc2F)C1)NCCN1CCOCC1 (stereo not drawn)	KDM5B inh 20µM
O=C(c1nc(-c2cccc(C(F)(F)F)c2)c2cnccn12)N1CCCC1	KDM5B inh 31.6µM
O=C(O)CC(C(=O)OCC(F)(F)C(F)F)N1CCOCC1 (stereo not drawn)	none (no result: SNCA expr inhib, IP6K1 inh, SNCA viab count)
O=C(c1ccc2nnc(-c3ccc(C(F)(F)F)cc3)n2c1)N1CCCC1	none (no result: KDM5B inh)
COC(=O)/C=C/C(=O)N(O)CCCCNCc1ccc(COC(=O)Nc2cccc3ccccc23)cc1	SNCA viab count 24µM (no result: KDM5B inh, SNCA expr inhib)
COc1cc(F)ccc1-c1ccnc2nc(C3CCCO3)nn12 (stereo not drawn)	KDM5B inh 28µM
C=C(C)[C@@H]1CCC2(C(=O)OC)CC[C@]3(C)C(CCC4[C@@]5(C)C/C(=C\c6ccccc6)C(=O)C(C)(C)C5CC[C@]43C)C12 (stereo partly drawn)	none (no result: SNCA expr inhib, IP6K1 inh, SNCA viab count)
O=C(c1nc(-c2ccc(F)cc2)c2ccccn12)N1CCOCC1	KDM5B inh 31.6µM
Cc1ccc(C)c(C(=O)NCc2nnc3cc(-c4nc(C(C)C)no4)ccn23)c1	KDM5B inh 14µM
CCOC(=O)CCCOc1cccn2c(=O)c(-c3cc(C)n(-c4ccc(Cl)cc4)n3)c(C)nc12	KDM5B inh 25µM
COc1ccc(C(=O)NCc2nnc3ccc(-c4ccc(C)cc4)nn23)c(C)c1	KDM5B inh 28µM
Cn1c(N2CCCCCC2)nc2c1c(=O)n(Cc1ccccc1)c(=O)n2C	none (no result: SNCA expr inhib, IP6K1 inh, SNCA viab count)
Cc1nn(CC(=O)NCc2cccnc2)c(=O)c2nc(-c3ccccc3)sc12	KDM5B inh 28µM
Cc1cccc(CN2CCCC3(CCN(C(=O)Cc4cccnc4)C3)C2=O)c1 (stereo not drawn)	none
CC(NS(=O)(=O)c1ccc2c(c1)CCN2C(=O)N1CCCC1)C(=O)Nc1ccccc1 (stereo not drawn)	none (no result: SNCA expr inhib, IP6K1 inh, SNCA viab count)
N#Cc1ccc(CN2CCc3nc(N4CCc5ccccc5C4)[nH]c(=O)c3CC2)cc1	KDM5B inh inconclusive
CCC(C(=O)NCc1nnc2c(-c3nc(C)no3)cccn12)c1ccccc1 (stereo not drawn)	KDM5B inh 32µM
CCCCS(=O)(=O)N[C@@H]1CN(c2ncccn2)C[C@H]1CN(C)C	KDM5B inh 32µM
CC1CCN(CCNC(=O)c2ccc(Cn3c(SCc4ccccc4)nc4cccnc43)cc2)CC1	KDM5B inh inconclusive, SNCA viab count 10µM
COc1cc(OC)cc(C(=O)N[C@@H]2CN(C)C[C@H]2CN(C)C)c1	KDM5B inh inconclusive
CN(c1ccc(NC(=O)Nc2ccccc2)cc1)S(=O)(=O)c1cnn(-c2ccc(F)cc2)c1	none (no result: KDM5B inh, SNCA expr inhib)
CN(C)C[C@@H]1CN(S(C)(=O)=O)C[C@H]1NC(=O)c1ccc(Cl)s1	none
O=C(NCc1ccnc2[nH]ccc12)c1cccc(Br)c1	KDM5B inh 32µM
Cc1cc(C)c2nc(N3CCN(C(=O)CCS(=O)(=O)c4ccccc4)CC3)sc2c1	none (no result: SNCA expr inhib, IP6K1 inh, SNCA viab count)
Cc1ccc(NC(=O)c2cc3n(n2)CC(c2ccc4c(c2)OCO4)OC3)cc1 (stereo not drawn)	KDM5B inh 31.6µM
c1cc(OCc2nc(-c3ccsc3)no2)cc(-n2cnnn2)c1	none (no result: SNCA expr inhib, IP6K1 inh, SNCA viab count)
O=S(=O)(c1ccc(Sc2nnnn2C2CCCC2)nc1)N1CCCC1	none (no result: SNCA expr inhib, IP6K1 inh, SNCA viab count)
CC(C)Oc1ccc(CN2CCc3nc(N4CCN(C)CC4)[nH]c(=O)c3CC2)cc1	SNCA viab count inconclusive
CCCCSc1nc2c(c(=O)[nH]c(=O)n2C)n1CC	none (no result: SNCA expr inhib, IP6K1 inh, SNCA viab count)
O=C(c1cc(Br)cn2ccnc12)N1CCC(N2CCCCC2)CC1	KDM5B inh 28.2µM

Screening results: PubChem BioAssay, National Center for Advancing Translational Sciences (NCATS)
